Source: PubChem BioAssay (National Center for Advancing Translational Sciences (NCATS))
Pf growth 48h = P. falciparum growth inhibition at 48 hours (one generation) | P. falciparum luciferase growth in erythrocytes, 48 h | Potency, µM (doses to about 28.7 µM), most hits filed as inhibitors | 310,000 compounds, 5.9% hits
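Parasite viability was followed by luminescence of a genomically integrated firefly luciferase. Cultures held 0.1% parasitemia at 2% hematocrit (final), incubated under 5% CO2 at 37 C.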
Shiga inhibitor = blocks Shiga toxin action in Vero cells. Vero cells, Shiga toxin protein synthesis inhibition reporter. inhibition, % at 38.7 µM. 290,000 compounds, 9.2% hits. AID 2315; in the data active = inhibition mostly above about 28%, no sharp cut-off; inactive = mostly below about 43%
Pf growth 96h = inhibits malaria parasite growth, 96 h | P. falciparum luciferase reporter growth, 96 h | Potency, µM (doses to about 28.7 µM), most hits filed as inhibitors | 320,000 compounds, 6.9% hits
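Two-generation exposure (96 h) targets delayed-death phenotype. Reporter parasites carrying integrated firefly luciferase, in red cells at 2% hematocrit and 0.05% parasitemia final, kept at 37 C, 5% CO2; luminescence loss indicates inhibition.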
Sm TGR inh = S. mansoni TGR enzyme inhibition. purified TGR, DTNB reduction, TNB absorbance 405 nm. 360,000 compounds, 3% hits. Potency, µM (series often up to 114 µM), hits mostly inhibitors. Q962Y6; note: nearly all actives have a fitted effect of over 60% in size
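Kinetic colorimetric format: TGR-catalysed, NADPH-driven DTNB reduction monitored via TNB absorbance. Enzyme dispensed at 20 nM; compound exposure 15 min at room temperature before reaction start.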
Cycloheximide cs = affects cycloheximide protein synthesis inhibition readout, counter-screen; AID 2314; 300,000 compounds, 12% hits; cell reporter, cycloheximide protein synthesis inhibition counterscreen; max response, %; in the data active = max response mostly above about 13%, no sharp cut-off; inactive = mostly below about 14%; note: read at 38.3 µM for the half of the compounds with a filed dose
NS1 inh = blocks influenza NS1 protein function | 270,000 compounds, 0.4% hits | Potency, µM (highest dose often 46.1 µM) | AID 2326; calls by dose curve; note: actives are rising curves; nearly all actives have a fitted effect of over 50% in size
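Read-out: OD600 growth recovery of NS1-expressing budding yeast. Cells grown overnight at 30C in -URA glucose medium, washed, resuspended and diluted 1:100 in 2% galactose assay medium, pH 6.0. Same strain lacking NS1 served as positive control.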
Hits are given with their value; – = inactive; ? = inconclusive; · = no result given; [ ] = another dose, or the depositor's remark. An excerpt weighted towards active compounds, which were near 21% of everything screened. Unless noted, calls come from the whole dose curve; as a rule, active = well fitted curve in the direction sought with a large enough effect; inconclusive = small, poorly fitted or top-dose-only effect, or another doubt; inactive = no such curve, though single readings can be large; an effect the other way counts as inactive or inconclusive.

SMILES	Pf growth 48h	Shiga inhibitor	Pf growth 96h	Sm TGR inh	Cycloheximide cs	NS1 inh
O=C(O)c1ccc(CP(=O)(c2ccccc2)c2ccccc2)cc1	–	·	?	–	–	–
CC1(c2ccc(OC(F)F)cc2)NC(=O)N(CC(=O)Nc2ccc(OC(F)F)cc2)C1=O (centres undefined)	–	–	–	–	–	–
Cc1ccc2nc(N3C(=O)C(O)=C(C(=O)c4ccc(C)o4)C3c3ccco3)sc2c1 (centres undefined)	–	·	6.7µM	?	·	·
CCOc1ccc(-c2csc(NC(=O)C3CCCO3)n2)cc1 (centres undefined)	–	11	·	–	42	–
COc1ccc(CCC(=O)N2CCN(S(=O)(=O)c3ccc4ccccc4c3)CC2)cc1	–	–	?	–	–	–
O=C(Nc1sc2c(c1C(=O)O)CCCC2)C(=O)N1CCOCC1	–	33	–	–	20	–
O=C(O)[C@@H]1CSC2c3ccccc3C(=O)N21 (some centres undefined)	–[0.00184 µM]	–	–	–	–	–
O=C(O)C1CC=CCC1C(=O)Nc1ccc(F)c(F)c1 (centres undefined)	–	–	·	–	–	–
CCN1/C(=C/c2cccc[n+]2C)Sc2ccc(OC)cc21	1µM	–	–	–	–	–
C=CCn1c(SCC(=O)c2cc(C)n(CC3CCCO3)c2C)nnc1-c1ccccc1 (centres undefined)	?	–	9.28µM	–	–	–
COc1cc(C2C(C#N)=C(N)Oc3n[nH]c(C)c32)ccc1OC(=O)c1ccccc1 (centres undefined)	–	–	16.5µM	–	–	–
Cc1ccc(S(=O)(=O)N(C)c2ccc(C(=O)NCc3ccccc3F)cc2)cc1	?	·	?	–	·	·
Cc1ccc(NC(=O)C(=O)Nc2ccc(C)cn2)nc1	–	85	?	–	50	·
COc1ccc(OC)c(S(=O)(=O)Nc2cc3c(cc2C)n(C)c(=O)c(=O)n3C)c1	·	·	·	–	·	·
CCCOc1cccc(C(=O)Nc2cccnc2)c1	–	–	?	–	–	–
CCOc1ccc(N2C(=O)CC(NC3CCN(C(=O)c4cccc(Cl)c4)CC3)C2=O)cc1 (centres undefined)	–	–	?	–	–	–
O=S(=O)(Cc1ccccc1)N1CCN(c2ncccn2)CC1	–	–	–	–	–	–
N=C(N)N=Nc1c(O)[nH]c2ccc(Br)cc12	?	–	–	–	–	–
COc1ccc(CN2CCNC(=O)C2CC(=O)N2CCCN(C(C)=O)CC2)c(OC)c1 (centres undefined)	–	–	?	–	–	–
CCn1ccnc1CN(C)Cc1nc(-c2cccc(Cl)c2)no1	–	–	–	–	30	–
CC(C)c1ccc(/C=C2\SC(=S)N(CCC(=O)NCCCn3ccnc3)C2=O)cc1	?	104	?	–	61	–
COc1ccccc1-n1c(-c2ccccc2)c[n+]2c1CCc1ccccc1-2	?	–	?	–	–	–
Cc1cccc(C(=O)O/N=C2\CCSc3ccc(C)cc32)c1	–	–	–	–	–	–
CCN(CC)S(=O)(=O)c1ccc(N2CCCC2)c(NC(=O)Cc2ccccc2)c1	?	–	?	–	–	–
Cc1cccc(OCCNc2ccc([N+](=O)[O-])cn2)c1	–	–	–	–	–	·
SMILES	Pf growth 48h	Shiga inhibitor	Pf growth 96h	Sm TGR inh	Cycloheximide cs	NS1 inh
Cc1cc(C)n(-c2nc(NCCC(C)C)c3c4c(sc3n2)COC(C)(C)C4)n1	·	–	3.7µM	–	–	–
CCOc1ccc2c(c1)/C(=C(\C(Cl)=C(Cl)Cl)[N+](=O)[O-])N2	–	–	–	5.6µM	–	·
COC(=O)C1CCN(C(=O)/C=C/c2ccc3c(c2)OCO3)CC1	–	·	?	–	15	–
CCOC(=O)c1cc2c(s1)-c1ccccc1CC2	–	67	–	–	37	–
O=[N+]([O-])c1ccc2c(c1)nc1n2CCN(CC2CCCO2)C1 (centres undefined)	–	–	–	?	28.2	–
COc1cccc(CNC(=O)CNC(=S)N(Cc2ccccc2)Cc2ccccc2F)c1	12µM	–	–	–	–	·
O=C(CC(O)(c1ccccc1)C(F)(F)F)c1cccs1 (centres undefined)	·	–	–	–	–	–
O=C1C=C(c2ccccc2)CC(c2cccs2)C1n1cnc([N+](=O)[O-])c1 (centres undefined)	?	–	?	–	–	–
COc1ccc(CN(C(=O)CN2C(=O)c3ccccc3S2(=O)=O)C(C(=O)NCC2CCCO2)c2ccco2)cc1 (centres undefined)	–	–	–	–	–	–
CCOc1cc(/C=C2\C(=N)N3N=C(CC)SC3=NC2=O)ccc1OCCOc1ccc(NC(C)=O)cc1	?	–	2.6µM	–	–	–
CC1=C(C(=O)OCC2CCCO2)C(c2ccccc2OC(C)C)C2=C(CC(c3ccco3)CC2=O)N1 (centres undefined)	3.29µM	–	–	–	–	?
c1ccc2c(c1)NCCS2	–	80.4	–	–	46.7	?
CCC(=O)Nc1nc(C)c(-c2csc(Nc3cccc(O)c3)n2)s1	·	50	–	–	36	–
COC(=O)c1ccc(OCC2c3cc(OC)c(OC)cc3CCN2C(=O)c2ccccc2F)cc1 (centres undefined)	·	·	·	–	·	·
Cc1sc(NC(=O)C2C3CCC(O3)C2C(=O)O)nc1-c1ccc(CC(C)C)cc1 (centres undefined)	–	80	–	–	42	–
O=C(/C=C/c1ccccc1Cl)N1CCN(c2ncccn2)CC1	–	–	–	–	–	–
O=C(Nc1ccc(F)cc1)c1ccccc1Oc1ccc(C(F)(F)F)cc1[N+](=O)[O-]	10µM	–	–	–	–	–
COc1ccccc1C(=O)NNC(=O)c1cccc(C)c1	–	·	?	–	23.5	–
COc1ccc2nc(NC(=O)CSCC(=O)Nc3cc(C)on3)sc2c1	–	·	–	–	·	·
CCOC(=O)c1cnc(-c2ccccc2)nc1Oc1ccc(OC)cc1	8.3µM	–	5.2µM	–	–	–
COc1cccc(/C=C(\C#N)c2nc3ccccc3[nH]2)c1OCC(=O)O	–	67	?	–	31	–
CC(=O)Nc1ccc2nc(-c3cccs3)[nH]c2c1	–	68.3	–	–	26.7	–
CCN(CC)C(=O)C1CCCN(C/C=C/c2ccccc2)C1 (centres undefined)	–	–	?	–	–	–
Cc1cccc(C)c1NC(=O)C1(N(Cc2ccco2)C(=O)Cn2nnnc2N)CCCCC1	–	–	6.6µM	–	–	–
CCOC(=O)NNC1CC(=O)N(c2ccccc2)C1=O (centres undefined)	–	–	–	–	–	–
